Compound activity as filed in PubChem.
Marburg entry inh: blocks Marburg virus binding to or entry into cells; Marburg virus pseudotyped entry inhibition, cell reporter; Potency, µM (titrated, usually from 37.8 µM), for inactives: at the highest dose activity change, negative = inhibition, hits mostly inhibitors; hit rate 1.8% among 300,000; calls by dose curve; tested in HEK293 cells; further: potency means the concentration at half of the fitted maximal effect
VACV mCherry inh: inhibitors of vaccinia virus infection (mCherry reporter signal); Vaccinia virus mCherry reporter infection, fluorescence; Potency, µM (titrated, usually from 36.5 µM), for inactives: top-dose activity change, negative = inhibition, usual class: inhibitors; AID 720579; hit rate 0.63% among 310,000; calls by dose curve; tested in A549 cells; further: potency means the concentration at half of the fitted maximal effect; nearly all actives have a fitted effect of over 35% in size
Lassa entry inh: blocks Lassa virus binding to or entry into cells; Potency, µM (series often up to 37.9 µM), without a hit: at the top dose activity change, negative = inhibition, usual class: inhibitors; hit rate 1.2% among 300,000; AID 540256; Lassa virus pseudotype entry inhibition, cell reporter; calls by dose curve; tested in HEK293 cells; further: potency means the concentration at half of the fitted maximal effect; nearly all actives have a fitted effect of over 50% in size
FMDV inh: antivirals against foot and mouth disease virus; FMDV antiviral cell-based qHTS; Potency, µM (top dose mostly 57.9 µM), for inactives: top-dose activity change, negative = inhibition, hits mostly inhibitors; hit rate 1.2% among 410,000; calls by dose curve; tested in HEK293T cells; further: read-out not given here; potency means the concentration at half of the fitted maximal effect; nearly all actives have a fitted effect of over 45% in size
VACV Venus inh: vaccinia inhibition (Venus reporter) | Potency, µM (series often up to 36.5 µM), without a hit: at the highest dose activity change, negative = inhibition, actives largely listed as inhibitors | hit rate 0.46% among 330,000 | AID 720580 | Vaccinia virus Venus reporter expression, fluorescence; calls by dose curve; tested in A549 cells; further: potency means the concentration at half of the fitted maximal effect; nearly all actives have a fitted effect of over 30% in size
HCMV antiviral: blocks human cytomegalovirus replication; HFF cells, HCMV-luciferase reporter, 72 h; stronger effect = lower value; activity change, negative = inhibition, % at 57.5 µM; hit rate 4.5% among 410,000; AID 1259415; in the data active means activity change below about -60%; inconclusive means no clear call, values can overlap the other calls; inactive means above about -39%
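Inhibition of viral replication was scored as loss of reporter luminescence in HFFs infected with HCMV-luciferase (MOI 1 PFU/cell) for 72 h; compounds tested at 2 doses, normalized to buffer and Salinomycin controls.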
Starred values were filed as active, the others as inactive; i = inactive; ? = inconclusive; . = no result shown; [ ] = remark or other dose. The list is not random: actives were taken first. Their share in the collection is about 6.5%. On the % scale 0 is the no-effect control and ±100 the full control effect.

SMILES | Marburg entry inh | VACV mCherry inh | Lassa entry inh | FMDV inh | VACV Venus inh | HCMV antiviral
Cc1ccccc1-n1c(=O)/c(=C/c2ccco2)s/c1=C(/C#N)C(=O)Nc1ccccc1 | -28% | . | . | . | . | .
COc1ccc(-c2n(Cc3ccccc3)c3ccccc3[n+]2Cc2ccccc2)cc1 | 5.8µM* | . | 8.2µM* | ? | . | -98*
O=c1oc(-c2ccccc2)cc2ccccc12 | . | . | . | . | . | 83
Nc1c(C(=O)c2ccccc2)sc2nsc(SCCN3CCCC3)c12 | ? | -52% | 6.3µM* | -16% | ? | -91*
CCCN1CNc2c(c(=O)[nH]c(=S)n2CCc2ccsc2)C1 | . | -3% | . | . | -14% | .
CSc1ccccc1NC(=O)c1cc(-c2cccnc2)nc2ccc(Br)cc12 | ? | i | ? | -18% | -10% | -73*
CCN(C(=O)CSc1nc2ccccc2n1CC(=O)N1CCCC(C)C1)c1ccccc1 (stereo not given) | . | -2% | 21%[46.1 µM] | 1% | -1% | -10
CC(C)C[C@@H](CO)N(Cc1ccccc1)S(=O)(=O)N(Cc1ccccc1)[C@@H](CO)CC(C)C | . | ? | . | ? | 22µM* | .
CCC(=O)Nc1cccc(C(=O)/C=C/c2cccs2)c1 | . | -15% | . | 11% | -27% | -62*
O/N=C(/CBr)c1ccc2ccccc2c1 | . | i | . | . | -13% | .
CCCCN(C)CCCNC(=O)Cn1ncc2c3ccccc3n(Cc3ccccc3F)c2c1=O | 9%[46.1 µM] | ? | 20%[46.1 µM] | 0% | ? | -105*
CCCCN=CC1=C(O)CC(c2ccccc2)CC1=O (stereo not given) | ? | -26% | -24% | 5% | -25% | -62*
Cc1ccc(-c2nc3cc(Br)cnc3nc2-c2ccc(C)cc2)cc1 | 3.2µM* | 1% | ? | ? | 2% | -37
Cc1occc1C(=O)Nc1cccc(-c2nc(CNC(=O)c3ccc4ccccc4n3)c(C)o2)c1 | . | -3% | . | -8% | -21% | .
COc1ccc(CCN2C(=O)CCC2(C)C(=O)NCc2cccnc2)cc1OC (stereo not given) | -7% | 0% | 2% | -5% | -10% | 5
O=S1(=O)N[C@H](Cc2ccccc2)COc2cc(N3CCOCC3)ccc21 | . | . | . | . | . | 11
CCOc1ncccc1C(=O)NCCc1ccc(S(N)(=O)=O)cc1 | 0%[46.1 µM] | -9% | -11%[46.1 µM] | -2% | -10% | -67*
CCOc1ccc2nc(NC3=NC(c4ccc(OC)cc4)CC(=O)N3)nc(C)c2c1 (stereo not given) | ? | -21% | ? | . | -19% | -70*
CC(=O)Nc1ccc(C=NNc2nnc(NN=Cc3ccc(NC(C)=O)cc3)c3ccccc23)cc1 | ? | -23% | 1.6µM* | -9% | -25% | -6
Cn1c(=O)c2c(nc(NCCc3ccccc3)n2Cc2ccc(F)cc2)n(C)c1=O | . | ? | . | ? | ? | -24
COc1cccc2c1C(=O)c1c(O)c3c(c(O)c1C2=O)C[C@@](O)(C(=O)CO)C[C@@H]3OC1CC(N)C(O)C(C)O1 (stereo not given in full) | 0.5µM* | 427% | ? | -13% | i | -99*
Cc1ccc(-c2cc(C(=O)Nc3cc([N+](=O)[O-])ccc3C)no2)cc1F | 1%[46.1 µM] | 1% | -7%[46.1 µM] | -18% | -1% | -7
O=C(c1ccc(F)cc1F)N1CCC(c2noc(-c3ccc(S(=O)(=O)N4CCCC4)cc3)n2)CC1 | -8%[46.1 µM] | -12% | 23%[46.1 µM] | -9% | -12% | -1
CCOc1ccc(C(=O)Nc2cc(-c3nc4cc(OC)ccc4o3)ccc2C)cc1[N+](=O)[O-] | ? | -8% | 11%[46.1 µM] | 40% | -12% | 97
Cc1ccc(S(=O)(=O)NCc2ccc3c(c2)OCO3)cc1 | . | . | . | . | . | 17
SMILES | Marburg entry inh | VACV mCherry inh | Lassa entry inh | FMDV inh | VACV Venus inh | HCMV antiviral
O=C(CCS(=O)(=O)c1cccc2nsnc12)Nc1ccc(F)cc1 | 3%[46.1 µM] | 10% | -1%[46.1 µM] | -9% | 3% | 5
COc1cc(Nc2nc3c(S(=O)(=O)c4cccc(Cl)c4)nnn3c3ccsc23)cc(OC)c1 | . | -21%[7.34 µM] | 13%[46.1 µM] | ? | -11%[7.34 µM] | 22
COc1ccc(C(NC(=O)C2CCN(CCCOc3ccccc3)CC2)c2cccs2)cc1 (stereo not given) | . | i | . | -18% | -10% | -103*
Cc1cccc(OCc2nnc(SCC(=O)Nc3ccc(C)cc3C)o2)c1 | -4%[46.1 µM] | -11% | -1%[46.1 µM] | 1% | 1% | 2
Cc1c(C(=O)N2CCCCC2CCN2CCCC2=O)oc2c(F)cccc12 (stereo not given) | -1% | i | 2% | -3% | -16% | -63*
NC(=O)C1=CC2C3C=CC2(O)C(=O)OC3O1 (stereo not given) | ? | -11% | 7.1µM* | ? | -14% | -97*
Cc1ccc(NC(=O)Cn2ccsc2=N)cc1S(=O)(=O)N(C)C | -24%[46.1 µM] | i | -4%[46.1 µM] | 16% | -6% | -37
Cc1cc(N(C)C)cc(C)c1/C=C/c1ccnc2ccccc12 | . | -17% | . | . | -23% | .
O=C(NC1CCc2ccccc21)C1=CN2CCN(Cc3ccccc3)C(=O)N=C2O1 (stereo not given) | . | . | . | . | . | -13
O=C(N/N=C/c1cccnc1)c1cccs1 | 20%[46.1 µM] | -19% | 17%[46.1 µM] | 26% | 1% | 20
CCOC(=O)c1nn(-c2ccc(F)cc2)cc1O | 23%[46.1 µM] | -6% | -2% | 16% | -6% | 18
COc1ccc(C(=O)NN/C(C)=C/C(=O)c2ccccc2)cc1 | 4%[46.1 µM] | ? | -2%[46.1 µM] | -4% | -5% | 18
COc1ccccc1-c1nnc2sc(-c3ccc(N(C)C)cc3)nn12 | ? | ? | ? | -2% | ? | -93*
CC(=O)N(c1ccc(Cl)cc1)C1SC(=O)N(c2ccccc2)C1=O (stereo not given) | . | i | . | . | -15% | .
COc1ccc(OC)c(CN2CCC3(CCC(CNC(=O)c4ccco4)O3)CC2)c1 (stereo not given) | . | -13% | . | -8% | -1% | .
CN(C1CCCCC1)S(=O)(=O)c1ccc2c(c1)c(=O)c(C(=O)NCc1ccccc1Cl)cn2C | 1%[46.1 µM] | -16% | 4%[46.1 µM] | -21% | 0% | -20
O=C(c1cccs1)N(Cc1ccco1)c1ccc(O)cc1 | . | 2% | . | . | -14% | .
CCOc1ccc(CSC2=NCCN2)cc1Cl | 15µM* | . | ? | -14% | . | 35
O=C(CCNS(=O)(=O)c1ccccc1C(F)(F)F)N1CCN(C(c2ccccc2)c2ccccc2)CC1 | 7.1µM* | ? | ? | ? | -25% | -19
N#CN=c1snc(-c2ccccc2Cl)n1-c1ccccc1Cl | . | 11µM* | . | . | ? | .
O=C(Nc1ccc(Cc2ccncc2)cc1)c1ccc(Cl)c([N+](=O)[O-])c1 | 0% | . | -28% | 28µM* | -12% | -21
CSc1cccc(Nc2cc(C(=O)NCCCN(Cc3ccccc3)C(C)C)c3ccccc3n2)c1 | . | ? | ? | ? | -25% | -104*
CCOC(=O)c1ccc(NC(=O)c2ccc3c(c2)C(=O)N(CC2CCCO2)C3=O)cc1 (stereo not given) | 26% | -3% | -4% | 28µM* | -4% | -16
CN(C(=O)CSc1nc2ccc(NC(=O)COc3ccc(F)cc3)cc2s1)c1ccccc1 | ? | ? | ? | ? | ? | -70*
C=CCc1cccc(/C=N\n2cnnc2)c1O | 38% | . | . | . | . | .
CCOC(=O)c1ccc(NC(=O)CSc2nc3c(cc2C#N)N2CCC3CC2)cc1 | ? | -14% | -15%[46.1 µM] | 13µM* | -12% | 6
